From PubChem
TWEAK Fn14 block: inhibitors of TWEAK-Fn14 signaling, primary screen, luciferase reporter cells, uHTS; actives 2% (n = 360,000); TWEAK-stimulated Fn14 reporter cells, luciferase luminescence, 8 h; inhibition, % at 10 µM; in the data active = inhibition above about 50%
TROY NFkB inh: inhibitors of TROY-driven NF-kB signaling, primary screen, Q293 LMP1-TROYcd cells, NF-kB luciferase, uHTS; Q293 LMP1-TROYcd NF-kB luciferase reporter, 4 h; actives 0.98% (n = 360,000); inhibition, % at 10 µM; AID 1347056, 2019;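 active = compounds whose plate-normalised and pattern-corrected inhibition of the luciferase reporter signal at the single screening dose is 50% or more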
EBV LMP1 NFkB: EBV LMP1-driven NF-kappaB luciferase reporter inhibitors, primary screen, cell-based, luminescence, single point. inhibition, % at 12.5 µM. LMP1-induced NF-kappaB luciferase reporter cells. actives 0.69% (n = 350,000); in the data active = inhibition above about 41%;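 note: 0% = neutral control wells and 100% = reference inhibitor control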
MITF TRPM1 inh: inhibitors of MITF-dependent TRPM1 promoter reporter, primary screen, cell-based, SK-MEL-5, single point, luciferase | SK-MEL-5 TRPM1 promoter luciferase, 24 h | inhibition, % at 12.5 µM | actives 0.83% (n = 330,000) | AID 488899, 2010;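 active = mean inhibition across replicates of 60% or more, whatever share of single replicates reaches that level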
HIF-2a inh: HIF-2a reporter inhibitors, primary screen, luminescence, 786-0 RCC cells; actives 0.72% (n = 360,000); inhibition, % at 18.8 µM; 786-0 RCC cells HIF-2a reporter, luciferase luminescence, overnight;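 active = inhibition of the luminescence signal of 40% or more relative to plate controls, in a single-dose primary screen at 18.75 µM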
Peg3 promoter: Peg3 promoter-driven luciferase inhibitors, primary screen, cell-based, HeLa, luciferase luminescence; HeLa PEG-Prom luciferase reporter, overnight; actives 1.7% (n = 360,000); AID 588405, 2011; inhibition, % at 20 µM;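 active = inhibition of at least 50% at 20 µM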
Numbers without * were called inactive; / = no result given. In the library only some 4% were active in any assay of this set; here they are far more common.

SMILES | TWEAK Fn14 block | TROY NFkB inh | EBV LMP1 NFkB | MITF TRPM1 inh | HIF-2a inh | Peg3 promoter
CCC(C)Sc1nc2c(c(=O)[nH]1)C(c1cccs1)C1=C(CCCC1=O)N2 (stereo not given) | 8 | 15 | 3 | / | 24 | 55*
O=C(c1cc(C2CCCCN2S(=O)(=O)Cc2ccccc2)on1)N1CCOCC1 (stereo not given) | -1 | 9 | / | / | 6 | -3
O=S1(=O)CC(N2CCN(CC3CC3)CC2)CN1CCc1ccccc1 (stereo not given) | -11 | 18 | / | / | -3 | -2
COc1cccc(CN(C)C(=O)c2cc(COc3ccc4ncccc4c3)on2)c1 | 59* | 41 | -1 | 21 | -10 | 12
CCOc1ccc(CCNC(=O)c2cccc(NC3=NC4CS(=O)(=O)CC4S3)c2)cc1 (stereo not given) | -14 | 2 | -9 | 5 | 1 | 9
COc1ccc(/C=N/NS(=O)(=O)c2ccc(C)cc2)cc1OC(=O)c1ccc(C)cc1 | 55* | 6 | 0 | 3 | -16 | 10
O=C(Nc1nnc(-c2ccccc2)s1)c1cc(S(=O)(=O)N2CCOCC2)c(Cl)cc1Cl | -55 | 61* | -1 | -2 | -8 | 4
CC(=O)N(C)c1ccc(NS(=O)(=O)Cc2ccccc2)cc1 | 45 | 57* | -6 | 22 | -22 | -26
COc1cc(C(=O)NC2CCN(C)CC2)ccc1Nc1ncc2c(n1)N(Cc1ccccc1)CCC(=O)N2C | 13 | -27 | -4 | 47 | -152 | -105
O=c1cc(Nc2ccc3c(c2)OCCO3)[nH]c(=O)n1Cc1ccc(F)cc1 | 69* | 51* | 9 | -4 | 11 | -11
COc1ccc(N2CCN(c3ncnc4c3cnn4-c3ccc(C)cc3C)CC2)cc1 | 68* | 44 | 12 | 44 | 9 | 14
Cc1ccnc(NC(=O)CSc2cc(=O)n(C)c3ccccc23)c1 | -4 | 4 | -74 | -2 | -264 | 70*
COc1ccc(-c2cc(C(=O)N3CCOCC3)no2)cc1 | 65* | 41 | 29 | 10 | -21 | -44
CC(=O)c1ccc(Nc2nc(-c3sc(C)nc3C)cs2)cc1 | 56* | 17 | 10 | / | -71 | 55*
COc1cccc(OC)c1C(=O)OCC(=O)NC1CCCCCC1 | 1 | -5 | -6 | 11 | 3 | 9
COc1cc(/C=N/NC(=S)Nc2cccc(C(=O)O)c2)ccc1O | -16 | -60 | 74* | 40 | 43* | 12
O=C(OCC12CC3CC(CC(C3)C1)C2)c1ccc(NCc2cc(O)ccc2O)cc1 | 103* | -6 | 4 | 36 | 81* | 6
CN1CCN(Cc2cc(COCc3ccccc3)c3cccnc3c2O)CC1 | -13 | -14 | 58* | 79* | 11 | 41
CN(CC(=O)Nc1ccc(F)c(F)c1F)C(=O)C1=NN(c2ccccc2)C(=O)CC1 | 0 | -5 | 32 | 2 | 4 | -9
Cc1cccc(N2CCN(C(=O)c3ccc(CS(=O)(=O)c4ccccc4C)o3)CC2C)c1 (stereo not given) | 36 | 43 | 8 | 30 | 20 | 52*
COc1cccc(-c2ocnc2C(=O)Nc2ccc(N3CCOCC3)cc2N2CCOCC2)c1 | -3 | 1 | 8 | 4 | 17 | 22
FC(F)(F)c1cccc(-c2nc3nc(Cl)c(Cl)nc3[nH]2)c1 | 64* | 34 | 19 | -8 | -393 | -230
Cc1ccc(Nc2ccccc2)cc1 | -26 | -4 | -1 | -8 | -9 | 3
C#CCOCCOCCOCCNc1nc(N2CCN(C(=O)Cn3cc(CC(C)O)nn3)CC2)nc(N2CCN(C(=O)[C@H](C)n3cc(CCC(=O)O)nn3)CC2)n1 (stereo not given in full) | 11 | 2 | 0 | 1 | 3 | 3
CC(=O)Oc1ccc(/C=C(\NC(=O)c2ccco2)C(=O)NCc2ccco2)cc1 | 24 | 3 | 7 | 3 | 14 | 0
SMILES | TWEAK Fn14 block | TROY NFkB inh | EBV LMP1 NFkB | MITF TRPM1 inh | HIF-2a inh | Peg3 promoter
CC(=O)N(C(C)=O)c1ccc2c(c1)OCCO2 | 4 | 8 | -6 | / | -8 | -5
COc1ccc(-c2cccc(-c3cc(=O)oc4cc(OC)cc(OC)c34)c2)cc1 | 5 | 20 | -14 | 67* | 21 | -4
Cc1cccc(-n2c(C)cc(C=C3C(=O)c4ccccc4C3=O)c2C)c1 | 92* | 80* | 10 | -3 | -20 | -250
N=C(N)c1ccc(O)cc1 | 4 | 8 | 6 | 2 | 15 | 2
Cc1ccc(Cc2c(-c3ccco3)nc3c(C)cc(Br)cn23)cc1 | 44 | 2 | / | / | -1 | -60
C#CCOCCOCCOCCNc1nc(N2CCN(C(=O)CCCCCCCCCCNC(=O)[C@H](CCCCN)n3cc(C)nn3)CC2)nc(N2CCN(C(=O)CCCCCCCCCCNC(=O)[C@@H]([C@H](C)O)n3cc(C)nn3)CC2)n1 | -1 | -25 | -8 | 39 | 5 | 50*
Oc1ccc(Cl)cc1Cc1cc(Cl)ccc1O | 54* | 54* | 7 | 5 | -8 | 42
O=C(NCC1CCCO1)c1cccc2c1C(=O)c1ccc(N3CCC(Cc4ccccc4)CC3)cc1S2(=O)=O (stereo not given) | 90* | 56* | 19 | 25 | 27 | 63*
Cn1c(SCC(=O)NCC2CCCO2)ncc(C(=O)Nc2ccc(Cl)cc2)c1=O (stereo not given) | 4 | -7 | -22 | 67* | -61 | 59*
Cc1ccc(S(=O)(=O)N2[C@@H](c3ccc(F)cc3)C(C(=O)O)=C[C@H]2CC2CCCC2)cc1 | 5 | 6 | -9 | -2 | 14 | 15
Cc1ccc(S(=O)(=O)c2nc(Nc3nccs3)sc2Cl)cc1 | -30 | 52* | 30 | 12 | 15 | 15
O=C1CCc2cc(S(=O)(=O)Nc3ccccc3)cc3c2N1CC3 | 7 | 6 | 8 | 8 | -2 | 11
Cc1noc(C)c1CSCC(=O)Nc1nc(-c2ccc(F)c(F)c2)cs1 | 77* | 72* | 26 | 17 | -21 | 41
Cc1ccc(C(C(=O)NCC2CCCO2)N(Cc2ccccc2)C(=O)c2ccc(-c3ccccc3)[nH]2)o1 (stereo not given) | 37 | 5 | 5 | 2 | -10 | 30
Cc1cn(CC(=O)N(C)Cc2ccco2)c(=O)[nH]c1=O | 13 | -8 | 2 | -1 | 4 | 9
CCCCc1ccc(S(=O)(=O)NC(=O)C2(C)CCN2C(=O)c2cccc(F)c2)cc1 (stereo not given) | 2 | 6 | / | / | 12 | 2
CCOc1ccc(Nc2cc(C)c3ccccc3n2)cc1 | -64 | -79 | / | -138 | -232 | -320
COC(=O)C1=C(C)N(Cc2ccccc2)C(=NCc2cc(OC)c(OC)c(OC)c2)N[C@H]1c1ccccc1 | / | / | 2 | -1 | / | /
COc1ccc(CN=C2NN=C(c3ccc(Cl)cc3)CS2)cc1 | -15 | 8 | -11 | -26 | -21 | -39
